Screens: PubChem BioAssay, National Center for Advancing Translational Sciences (NCATS)
Only some compounds are listed: those with a hit (about 21% of all), similar ones and a draw of the others.
Pf growth 48h = P. falciparum growth inhibition at 48 hours (one generation); P. falciparum luciferase growth in erythrocytes, 48 h; Potency, µM (top dose mostly 28.7 µM), inactives show top-dose activity change, negative = inhibition, usual class: inhibitors; hit rate 5.9% among 310,000; also: potency is read from the fitted curve at half-maximal effect; % is scaled to controls: 0 for no effect and ±100 for the full control effect
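Erythrocytes infected with P. falciparum carrying an integrated firefly luciferase reporter (2% hematocrit, 0.1% parasitemia final) were exposed to compounds in RPMI 1640 with 0.5% Albumax at 37 C, 5% CO2. Growth inhibition was scored as reduced luminescence.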
Pf growth 96h = P. falciparum growth inhibition at 96 hour, primary screen for plastid delayed-death inhibitors | hit rate 6.9% among 320,000 | AID 504834 | Potency, µM (doses to about 28.7 µM), for inactives: at the highest dose activity change, negative = inhibition, hits mostly inhibitors | P. falciparum luciferase reporter growth, 96 h; also: potency is read from the fitted curve at half-maximal effect; % is scaled to controls: 0 for no effect and ±100 for the full control effect
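Delayed-death screen, second-generation endpoint: infected erythrocytes, 2% hematocrit, 0.05% parasitemia final; 96 hours at 37 C, 5% CO2; luciferase detection reagent; luminescence decrease equals reduced growth.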
AMA1 RON2 block = inhibitors of Plasmodium falciparum AMA1-RON2 interaction. AlphaScreen AMA1-biotinylated RON2 peptide binding. Potency, µM (top dose mostly 58.2 µM), for the others: at the top dose activity change, negative = inhibition, actives largely listed as inhibitors. hit rate 0.2% among 360,000. AID 720542;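 also: potency is read from the fitted curve at half-maximal effect; 0% = vehicle wells and -100% = peptide control; nearly all actives have a fitted effect of over 45% in size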
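AMA1 (3D7) with his tag at 25 nM final met compounds first, then biotinylated RON2 peptide at 25 nM; detection used donor plus acceptor beads, 10 µg/mL apiece, read by AlphaScreen after 30 min at room temperature.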
HCV inhibitor = inhibitors of hepatitis C virus infection. Huh7.5.1 HCVcc-Cre infection, luciferase reporter, 44 h. Potency, µM (titrated, usually from 41.8 µM), for the others: at the highest dose activity change, negative = inhibition, actives largely listed as inhibitors. hit rate 3.4% among 340,000; also: potency is read from the fitted curve at half-maximal effect; % is scaled to controls: 0 for no effect and ±100 for the full control effect
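After 44 h co-culture of compound, cells and HCVcc-Cre (~0.5 moi), substrate is added for 15 min at room temperature and luciferase measured over 15 sec. Cells were seeded at 1,000/well and pre-cultured 4 h.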
Cycloheximide cs = affects cycloheximide protein synthesis inhibition readout, counter-screen | AID 2314 | hit rate 12% among 300,000 | cell reporter, cycloheximide protein synthesis inhibition counterscreen | max response, %; in the data active = max response mostly above about 13%, no sharp cut-off; inactive = mostly below about 14%; also: read at 38.3 µM for the half of the compounds with a filed dose; 0% is about no effect
Shiga toxin inh = Shiga toxin inhibition; Vero cells, Shiga toxin protein synthesis inhibition reporter; inhibition, % at 38.7 µM; hit rate 9.2% among 290,000; AID 2315; in the data active = inhibition mostly above about 28%, no sharp cut-off; inactive = mostly below about 43%; also: 0% is about no effect
Starred values were filed as active, the others as inactive; ? = inconclusive; nt = not tested or not shown; [ ] = another dose, or the depositor's remark. Unless noted, calls follow the shape of the dose curve; as a rule, active = well fitted curve in the direction sought with a large enough effect; inconclusive = small, poorly fitted or top-dose-only effect, or another doubt; inactive = no such curve, though single readings can be large; an effect the other way counts as inactive or inconclusive.

SMILES | Pf growth 48h | Pf growth 96h | AMA1 RON2 block | HCV inhibitor | Cycloheximide cs | Shiga toxin inh
O=C(NC1CCCCC1)c1noc2c1CCCCC2 | 125% | 61% | 2% | 5% | 39* | 72*
O=C(/C=C/Nc1ccc(Oc2ccccc2)cc1)c1ccco1 | 270% | -33%[5.75 µM] | 1% | -21% | 56* | 70*
CS(=O)(=O)c1ccc(Cl)c(NC(=O)CSc2nnc(C3CC3)n2C2CC2)c1 | 7% | -15% | -1% | 11% | nt | nt
COc1cc(/C=C/c2ccc3cccc(O)c3n2)ccc1O | -61% | ? | 93% | 11µM* | 55* | 68*
O=C(NCC(O)c1ccc2ccccc2c1)c1c(F)cccc1F (centres undefined) | -20%[0.00184 µM] | 25% | -12% | -3% | -1 | 3
O=CNC(n1cnc2c(N3CCOCC3)ncnc21)C(Cl)(Cl)Cl (centres undefined) | -1% | 20% | 5% | 12% | -2 | -25
COc1ccc(CCNCC(O)COc2ccc(OC)cc2C(C)(C)C)cc1 (centres undefined) | 2.3µM* | 2.3µM* | -24% | ? | -7 | -10
CCCCn1c(N)c(N(CC(C)C)C(=O)CN2C(=O)NC3(CCC(C(C)(C)CC)CC3)C2=O)c(=O)[nH]c1=O (centres undefined) | nt | nt | 2% | -14% | nt | nt
Cc1ccc2cc3cc(C(=O)NCc4ccc5c(c4)OCO5)oc3nc2c1 | 0% | 3.7µM* | -6% | -11% | -3 | -5
Cc1cccc(/C=N/NC(=O)c2cc(Br)ccc2O)n1 | 30% | 12µM* | 92% | 4µM* | 32* | 48*
COc1ccc(CNC(=O)CN2C(=O)NC(c3ccccc3)(c3ccccc3)C2=O)cc1OC | nt | nt | -7%[11.6 µM] | -25% | nt | nt
CCOC(=O)C1(Cc2cccc(OC)c2)CCN(C/C=C/c2ccc(OC)cc2)CC1 | ? | 0% | ? | 8.9µM* | 1 | -5
CCc1cc(=O)oc2c(C)c(OC(C)C(=O)N3CC[C@@]4(O)CCCC[C@H]4C3)ccc12 (some centres undefined) | ? | 12µM* | 11% | 0.89µM* | -4 | -9
O=C(O)C(=O)/C(=C\c1ccccc1)c1ccc2ccccc2n1 | nt | 394% | -3% | 17% | 34* | 89*
CCN(CC)S(=O)(=O)c1ccc(C)c(NCC(=O)Nc2ccc(C#N)c(Cl)c2)c1 | ? | 5.2µM* | -4% | 13µM* | -4 | -5
CNc1snc(C)c1C(=O)OCC(=O)NCc1ccccc1OC | nt | nt | 11% | 9% | nt | nt
O=C(Nc1ccc(Cl)cc1Cl)C1CCC(=O)N1Cc1ccccc1Cl (centres undefined) | ? | 8.3µM* | -3% | 7% | -3 | -18
CN(C)CCNC(=O)c1ccc(Cl)s1 | 35% | -18% | 18% | 9% | -4 | 32
COc1ccc2[nH]cc(CCNC(=O)Cc3ccc(F)cc3)c2c1 | 30% | ? | 6% | 5% | -1 | -5
COc1cccc(CNC(=O)CCc2ccc(OC)c(OC)c2)c1 | nt | -2% | -8% | 18% | -1 | -3
Fc1ccc(-c2nc3nc4ccccc4nc3n2Cc2ccco2)cc1 | -6% | 102% | -9% | 18% | 44* | 125*
CN(CC(=O)Nc1ccccc1F)Cc1cccs1 | 24% | 48% | 23% | 9% | 8 | 8
CCN(CC)c1ccc(-n2nc3cc(C)c(NC(=O)c4ccccc4C)cc3n2)c(C)c1 | nt | nt | nt | nt | 11 | 22
CN(C)CCNC(=O)C(c1ccccc1)c1ccccc1 | ? | -11% | -2% | 9% | -1 | -11
COc1ccccc1N1CC(C(=O)OC(C)C(=O)Nc2ccc(F)cc2)CC1=O (centres undefined) | nt | nt | -1% | nt | nt | nt
SMILES | Pf growth 48h | Pf growth 96h | AMA1 RON2 block | HCV inhibitor | Cycloheximide cs | Shiga toxin inh
Cc1ccc2c(CN3CCCCC3)cc(=O)oc2c1C | ? | ? | -5% | -7% | 36* | 83
CS(=O)(=O)c1cc(N2CCOCC2)ccc1CNC[C@H]1O[C@@H](n2cnc3c(=O)[nH]c(N)nc32)[C@H](O)[C@@H]1O | nt | nt | 3% | nt | nt | nt
O=C(Nc1ccc(Br)cc1Cl)c1ccc(OCC2CCCO2)cc1 (centres undefined) | nt | nt | -17% | ? | nt | nt
CC(=O)c1cccc(NC(=O)c2cccc(NC(=O)c3ccco3)c2)c1 | -1% | -20% | ? | -1% | 4 | nt
Cc1ccc(C(=O)Nc2ccc(F)cc2)o1 | 34% | 71% | 4% | 12% | 20 | 32*
Cc1nc(-c2ccc(Cl)cc2)sc1C1(C)CC(c2ccc(F)cc2)=NO1 (centres undefined) | 8% | 44% | 10% | 12% | 25* | 47*
CCCCN(C)c1c(C)nc2ccc(C(=O)Nc3cc(-c4ccccc4)ccc3OC)cn12 | nt | nt | -11% | nt | nt | nt
CC(C)c1ccc(C(=O)NN2C(=O)C3CCCCC3C2=O)cc1 (centres undefined) | 95% | 95% | 11% | -10% | 50* | 96*
Cc1ccc(C)c(OCc2cc(C(=O)NC3CCOC(C)(C)C3)no2)c1 (centres undefined) | -3% | 10µM* | 0% | nt | 56* | 85*
COc1ccc2cc(C(=O)O)ccc2c1 | 4% | 59% | -9% | 14% | -2 | -13
COc1ccc(NC2=C(C)C(=O)CC2)cc1 | 29% | ? | 3% | -7% | 7 | 62
Cc1ccc(CSCCNC(=O)/C=C/c2ccccc2Cl)cc1 | ? | -5% | -1% | -5% | 32* | 6
CC1(NC(=O)CCc2nc3ccccc3c(=O)[nH]2)CCS(=O)(=O)C1 (centres undefined) | 0% | 19% | -17% | 9% | 0 | -16
CCCc1c2ccccc2nc2ccccc12 | -28% | -54% | 0% | -28% | -5 | -8
CC[C@H](C)[C@@H](CNC)NC[C@@H](Cc1ccc(O)cc1)NCC(C)(C)C | ? | 13µM* | 123% | ? | -1 | -7
CC(C(=O)N(C)c1ccccc1)N1CCN(C(=O)c2ccccc2)CC1 (centres undefined) | 20% | 1% | 31% | 24% | -1 | -9
CC1CCN(c2cc(N3CCOCC3)c([N+](=O)[O-])cc2F)CC1 | ? | 15µM* | -16% | -8% | -3 | 5
O=C(CCS(=O)(=O)c1ccccc1Cl)NC1CCCCCC1 | nt | nt | 7% | 3% | nt | nt
O=C(Nc1c2c(nn1-c1cccc(Cl)c1)CS(=O)(=O)C2)c1ccco1 | -4% | ? | 0% | 4% | -2 | -8
COc1cccc(N=Nc2ccc3ccccc3c2O)c1 | -74% | -25% | 2.8µM* | -2% | 40* | 58*
